Assay [1] can be described thus: Her2 expression decrease, cell viability multiplex – SKBR3 breast tumor cells, AlphaScreen, ATP viability, primary screen (AID 461;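 active = Her2 level under about 52% in both replicate screens, with viability over 70% of control, limit read from the data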;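 as to Her2 level: lower value means less Her2 protein in the cells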;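 as to viability: percent of carrier control wells set as 100% viability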). The settings on record: SKBR3 Her2 protein level, 18-24 h, measured here: SKBR3 viability, ATP luminescence, at 10 µM. (Bead proximity is the source of the signal in Alpha formats.)
For assay [2], the target named is Receptor tyrosine-protein kinase erbB-2 (Homo sapiens) (UniProt P04626). Described as above. The settings on record: 18-24 h, at 10 µM, stronger effect = lower value.
Assay [3] in a line: reduced viability of SK-BR-3 breast cancer cells – cell-based, 24 h, human, pilot screen (AID 572;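 active = viability at or below 10% of carrier control in both of two separate runs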;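 also: compound exposure lasted between 18 and 24 h rather than exactly 24 h; 100% = carrier-treated control wells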). As to conditions: SK-BR-3 viability, CellTiter-Glo luminescence, at 10 µM, stronger effect = lower value. A general note: Cellular ATP, detected with luciferase, serves as a proxy for viable cell number.
The nature of assay [4]: HUVEC growth inhibition – cell-based, human, primary screen (AID 575;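 active = viability at or below 30% in both replicate assays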;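 also: 100% = median of untreated cell wells with 0.1% DMSO on each plate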). The settings on record: HUVEC proliferation, CellTiter-Glo luminescence, 72 h; at 10 µM; stronger effect = lower value.
A short description of assay [5]: H69AR cell proliferation blockers – human, duplicate replicates, primary screen (AID 580;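 active = viability at or under a set limit in both replicates, limit being median viability minus 3 SD, cut at about 48% in these data, passing the limit was not always enough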;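 also: 100% = mean luminescence of untreated wells and 0% = no signal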). As to conditions: H69AR lung tumor cells viability, ATP luminescence, 72 h; at 10 µM; stronger effect = lower value.
The nature of assay [6]: MRP1 drug-resistance reversers in H69AR cells – cell-based, doxorubicin co-treatment, pilot screen (AID 601;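 active = viability loss from added drug above about 55%, and viability with drug at most 40%, in both replicates, limit read from the data, passing the limit was not always enough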). The settings on record: CellTiter-Glo, 72 h, at 10 µM; for differential viability (reversal): stronger effect = higher value.
Assay [7] is described as follows: yeast transport mutant growth inhibition pilot in 384-well plates, post-Golgi transport modulator project (AID 636; in the data active = inhibition above about 31%). As to conditions: absorbance 615 nm, about 18 h, stronger effect = higher value.
A short description of assay [8]: growth suppression of yeast trafficking mutant, preliminary HTS, modulators of trafficking downstream of Golgi apparatus project, 1536-format plate, OD 615 nm (AID 637; in the data active = inhibition above about 30%). The settings on record: yeast transport mutant growth, absorbance 615 nm, 18 h; stronger effect = higher value.
Assay [9] is described as follows: S. cerevisiae growth inhibition in permissive medium (OD615), pilot counter-assay for S. cerevisiae lifespan shortening project, permissive growth control (AID 705;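 active = growth inhibition above 25% in both replicates, a cutoff set 3 SD above the mean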). As to conditions: OD615, 24 h, at 10 µM, stronger effect = higher value.
A short description of assay [10]: S. cerevisiae growth inhibition in restrictive medium, OD615, pilot screen, restrictive growth control, yeast lifespan reduction project (AID 706;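 active = growth inhibition above a set limit, 3 SD over mean compound inhibition, in both replicates, cut at about 43% in these data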;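 also: modified DeaD lifespan yeast strain shifted to restrictive glucose medium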). As to conditions: OD615, 48 h, at 10 µM, stronger effect = higher value.
Assay [11] can be described thus: doxorubicin toxicity protection in MRP-1 cells – H69AR cells, CellTiter-Glo, duplicate, MRP-1 activator project, pilot screen (AID 807;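 active = viability increase at or above a cutoff of the median across tested compounds plus 3 SD, cut at about 8.5% in these data, passing the limit was not always enough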;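 also: compound pretreatment 18-22 h then 72 h combined with doxorubicin; 0% = doxorubicin alone and 100% = vehicle without doxorubicin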). The settings on record: H69AR viability with doxorubicin, CellTiter-Glo luminescence; at 10 µM; stronger effect = higher value.
Assay [12] can be described thus: viability of HCT116 without oncogenic beta-catenin – human colon tumor cells, pilot screen (AID 823).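 Also: 0% = wells killed by 20 µM Hyamine and 100% = untreated DMSO cell wells.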 The settings on record: HCT116 beta-catenin knockout viability, CellTiter-Glo, 60 h; at 10 µM; stronger effect = lower value.
Assay [13] in a line: viability of PTEN-null HCT116 cells – cell-based, HCT116 clonal line, CellTiter-Glo, pilot screen (AID 824;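 active = viability at or below 27.92% in each of two runs, the all-compound median minus 4 SD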;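 also: 0% = 20 µM Hyamine control and 100% = vehicle cell control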). The settings on record: HCT116 PTEN-deleted viability, 60 h, at 10 µM, stronger effect = lower value.
Assay [14] is described as follows: RAM pathway blockade in budding yeast – dse1pr::URA3 reporter, 5-FOA selection, pilot screen (AID 869;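 active = inhibition over a set limit, the all-compound mean plus 3 SD, in both replicate runs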;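 also: 0% = DMSO wells with no growth and 100% = 10 µM 1-NA-PP1 with full growth; RAM network block rescues cells from 5-FOA so hits raise OD615 growth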). The settings on record: S. cerevisiae dse1pr::URA3 5-FOA growth, OD615, 2 d; at 10 µM; stronger effect = higher value; strain carries analog-sensitive mutant Cbk1 kinase.
A short description of assay [15]: RAM signaling pathway blockade in yeast – S. cerevisiae, Pdr1DBD-CYC8 efflux-inhibited sensitized strain, primary screen (AID 1298;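 active = RAM network inhibition above 8.4% in each of two replicates, 3 SD over the compound average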;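 also: 0% = DMSO untreated cells without growth and 100% = 10 µM 1-NA-PP1 full growth; higher means more yeast growth rescued from 5-FOA killing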). The settings on record: S. cerevisiae cbk1-as DSE1-URA3 strain, 5-FOA growth OD615, 2 d; at 50 µM; stronger effect = higher value.
Setting [16] is: H69AR cells + 2 uM doxorubicin, measured here: viability with 2 uM doxorubicin, stronger effect = lower value.
[17] abbreviates: H69AR cells, compound alone cytotoxicity.

Results filed as inconclusive are left out. Active and inactive are the calls of the source.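 The calls were made as follows, unless noted: active = cell viability at or below a set limit in both duplicate runs, the limit being the all-compound median minus 4 SD (cut at about 23% in these data, passing the limit was not always enough); inconclusive = no clear call, values can overlap the other calls; inactive = the rest.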

Chain of Receptor tyrosine-protein kinase erbB-2 (Homo sapiens) (P04626 whole entry, looked up): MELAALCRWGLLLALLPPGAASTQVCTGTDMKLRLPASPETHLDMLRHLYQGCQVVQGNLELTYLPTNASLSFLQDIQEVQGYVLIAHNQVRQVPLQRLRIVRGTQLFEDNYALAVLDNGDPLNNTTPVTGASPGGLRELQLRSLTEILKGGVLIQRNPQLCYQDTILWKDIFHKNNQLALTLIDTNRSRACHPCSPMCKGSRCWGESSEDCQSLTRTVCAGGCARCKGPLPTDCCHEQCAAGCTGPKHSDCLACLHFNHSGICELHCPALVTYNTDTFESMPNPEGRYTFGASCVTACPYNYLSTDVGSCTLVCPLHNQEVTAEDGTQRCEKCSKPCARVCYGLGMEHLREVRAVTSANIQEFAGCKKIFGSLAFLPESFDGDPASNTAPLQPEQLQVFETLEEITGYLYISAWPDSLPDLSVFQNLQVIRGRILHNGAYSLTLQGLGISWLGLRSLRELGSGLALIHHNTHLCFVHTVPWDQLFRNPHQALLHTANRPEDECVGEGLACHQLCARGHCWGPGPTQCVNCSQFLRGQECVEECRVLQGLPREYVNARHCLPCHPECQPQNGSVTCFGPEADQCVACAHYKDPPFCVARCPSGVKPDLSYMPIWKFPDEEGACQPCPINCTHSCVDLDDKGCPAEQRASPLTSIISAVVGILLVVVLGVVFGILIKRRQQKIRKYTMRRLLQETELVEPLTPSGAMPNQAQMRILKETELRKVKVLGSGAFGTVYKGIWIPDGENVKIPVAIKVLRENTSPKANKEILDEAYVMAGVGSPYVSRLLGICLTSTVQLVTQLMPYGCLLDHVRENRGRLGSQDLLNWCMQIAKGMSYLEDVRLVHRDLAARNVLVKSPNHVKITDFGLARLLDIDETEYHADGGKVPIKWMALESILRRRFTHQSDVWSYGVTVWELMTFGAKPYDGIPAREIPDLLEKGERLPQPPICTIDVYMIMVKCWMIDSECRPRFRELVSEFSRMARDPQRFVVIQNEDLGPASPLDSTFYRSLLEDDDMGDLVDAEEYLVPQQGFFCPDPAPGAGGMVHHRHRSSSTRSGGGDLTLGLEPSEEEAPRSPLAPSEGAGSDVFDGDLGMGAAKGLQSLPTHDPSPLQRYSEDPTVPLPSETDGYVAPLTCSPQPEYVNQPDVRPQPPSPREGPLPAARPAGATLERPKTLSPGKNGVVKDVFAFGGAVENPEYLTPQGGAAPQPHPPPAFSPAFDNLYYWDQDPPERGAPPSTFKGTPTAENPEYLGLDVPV

A word on the viability: it is a read-out of living cells in per cent, often relative to untreated cells. What is called inhibition is the relative decrease from the control value, in per cent. On to `O=C(c1ccc(CNc2c(N3CCCC3)c(=O)c2=O)cc1)N1CCc2ccccc2C1`, for which the viability in assay [1] is 90.5%; in assay [3] it was 90.5% (inactive); in [4], 104% (inactive); in [5], 95.3% (inactive); in [6] (setting [16]) it was 92.6%; in assay [6] (setting [17]), 95.3%. Besides, the viability is 92.6% (inactive) in assay [12] and 91% (inactive) in [13]. The Her2 level in assay [2] was 100% (inactive). In assay [6] (H69AR cells + 2 uM doxorubicin), the differential viability (reversal) is 2.69% (inactive). For the same compound, the inhibition in [7] is 3.59% (inactive); in assay [8] it was 6.67% (inactive); in [14] it was 0.36% (inactive). The growth inhibition is -4% (inactive) in assay [9] and -0.375% (inactive) in assay [10]. For the same compound, the viability increase in assay [11] is -0.78% (inactive). The RAM network inhibition in assay [15] was 0.72% (inactive).
Regarding `CCN(CC)S(=O)(=O)c1ccc2oc(C(=O)N3CCOCC3)c(C)c2c1`, the viability in assay [1] is 79.5%; in assay [3], 79.5% (inactive); in [4], 106% (inactive); in [5], 96.5% (inactive); in assay [6] (setting [16]), 97%; in assay [6] (setting [17]), 96.5%. Besides, the values for the viability in [12] and in assay [13] were 93.7% (inactive) and 98.8% (inactive), respectively. Also, in [2], the Her2 level is 101% (inactive). Moreover, the differential viability (reversal) in assay [6] (H69AR cells + 2 uM doxorubicin) is -0.525% (inactive). The inhibition in assay [7] was 0.67% (inactive); in assay [8] it was -4.84% (inactive); in [14] it was -0.09% (inactive). The values for the growth inhibition in assay [9] and in [10] were -6.28% (inactive) and -17.5% (inactive), respectively. In assay [11], the viability increase was 0.12% (inactive). Also, the RAM network inhibition in assay [15] is -0.22% (inactive).
`CCC(C)NC(=O)c1cn(CC)c2ccc(S(=O)(=O)N(C)C)cc2c1=O` (stereo not given): the viability in assay [1] was 87%; in assay [3] it was 87% (inactive); in assay [4] it was 85.7% (inactive); in [5], 78.9% (inactive); in assay [6] (setting [16]) it was 90.6%; in [6] (setting [17]), 78.9%. Further, the viability in assay [12] was 92.4% (inactive); in assay [13], 93.4% (inactive). The Her2 level in assay [2] was 84% (inactive). Also, the differential viability (reversal) in [6] (H69AR cells + 2 uM doxorubicin) is -11.6% (inactive). The inhibition was -4.53% (inactive) in assay [7], -2.33% (inactive) in assay [8] and -0.32% (inactive) in assay [14]. The growth inhibition in assay [9] was 2.96% (inactive); in assay [10], 14.4% (inactive). For the same compound, the viability increase in [11] was -2.73% (inactive). Further, in assay [15], the RAM network inhibition was 1.7% (inactive).
Turning to `CN1CCN(CCCNC(=O)Cn2ncc3c4ccccc4n(C)c3c2=O)CC1`, the viability in assay [1] is 84%; in assay [3], 84% (inactive); in [4], 82.7% (inactive); in assay [5], 86% (inactive); in assay [6] (setting [16]) it was 94.1%; in assay [6] (setting [17]), 86%. The viability in [12] is 92.9% (inactive); in assay [13], 100% (inactive). Also, the Her2 level in [2] was 129% (inactive). Also, the differential viability (reversal) in [6] (H69AR cells + 2 uM doxorubicin) was -8.1% (inactive). Further, the inhibition in [7] was 1.15% (inactive); in assay [8] it was 10.8% (inactive); in assay [14], 3.37% (inactive). The growth inhibition in assay [9] is -16.9% (inactive); in assay [10] it was -28.7% (inactive). In addition, the viability increase in assay [11] was -1.44% (inactive). In [15], the RAM network inhibition is 4.04% (inactive).
For `CCOc1ccc(NC2c3ccccc3C(=O)N2Cc2ccco2)cc1` (stereo not given), the viability in assay [1] is 83.5%; in assay [3] it was 83.5% (inactive); in assay [4], 98.7% (inactive); in assay [5] it was 96.2% (inactive); in [6] (setting [16]), 98.8%; in assay [6] (setting [17]), 96.2%. Besides, the viability is 92.6% (inactive) in [12] and 85.4% (inactive) in assay [13]. Besides, the Her2 level in assay [2] is 96.5% (inactive). For the same compound, the differential viability (reversal) in assay [6] (H69AR cells + 2 uM doxorubicin) is -2.58% (inactive). For the same compound, the results for the inhibition in assay [7], in assay [8] and in [14] were 5% (inactive), 7.83% (inactive) and 1.4% (inactive), respectively. Also, the growth inhibition in assay [9] is 3.67% (inactive); in [10], 6.9% (inactive). The viability increase in assay [11] is -0.75% (inactive). In assay [15], the RAM network inhibition is 5.57% (inactive).
